# In PubChem BioAssay (NCATS):
# Inconclusive results are not listed. Calls of active or inactive are those of the source. Calls come from the whole dose curve; as a rule, active = well fitted cell-killing curve with a large enough effect; inconclusive = small, poorly fitted or top-dose-only effect; inactive = flat fitted curve, though single readings scatter.
# Assay: Cellular viability qHTS for adrenocortical cancer (ACC) cell line NCI-H295R (AID 1963990); note: nearly all actives have a fitted effect of over 60% in size;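 for activity change, negative = viability loss: 0% = DMSO only wells and -100% = full killing with cytotoxic reference compound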
# Details: CellTiter-Glo ATP luminescence, 48 h; series mostly up to 46.1 µM; activity change, negative = viability loss: at the top concentration
# In short: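 Luminescent ATP read-out (CellTiter-Glo, 20 min RT) after 48 h drug exposure of NCI-H295R cells; a titration up to 46 uM final. Data normalized to doxorubicin (100% inhibition) and DMSO (0%); 4-parameter fit gives IC50, max response.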
# Potency is the fitted concentration of half-maximal effect.
Compound,"activity change, negative = viability loss",Potency
OC[C@H]1O[C@@H](Oc2cc(O)cc(/C=C/c3ccc(O)cc3)c2)[C@H](O)[C@@H](O)[C@@H]1O,-3.15% (inactive),
Clc1cccc(-c2ccc(-c3nnc(CCCc4ccc5cccnc5n4)o3)cc2)c1,0.619% (inactive),
Fc1ccc(-c2nc(-c3ccccc3F)[nH]c2-c2ccncc2)cc1,0.431% (inactive),
COc1cc(O)c(C(=O)c2ccccc2)cc1S(=O)(=O)O,0.528% (inactive),
COCCOC(=O)C1=C(C)NC(C)=C(C(=O)OC(C)C)C1c1cccc([N+](=O)[O-])c1 (stereo not drawn),-6.56% (inactive),
COC1=C2C[C@H](C)C[C@H](OC)[C@H](O)[C@@H](C)/C=C(/C)[C@H](OC(N)=O)[C@@H](OC)/C=C\C=C(\C)C(=O)NC(=CC1=O)C2=O,-6.46% (inactive),
O=C(c1cc(O)c(O)c(O)c1)c1ccc(O)c(O)c1O,-29.2% (inactive),
CO[C@]12C[C@@H](COC(=O)c3cncc(Br)c3)CN(C)[C@@H]1Cc1cn(C)c3cccc2c13,-21.6% (inactive),
CC(C)(C)C(=O)CN1C(=O)[C@H](NC(=O)Nc2cccc(C(=O)O)c2)CN(C2CCCCC2)c2ccccc21,3.71% (inactive),
C[C@@H]1C[C@H]2[C@@H]3C[C@H](F)C4=CC(=O)C=C[C@]4(C)[C@@]3(F)[C@@H](O)C[C@]2(C)[C@@]1(O)C(=O)CO,1.56% (inactive),
CC1=C(CO)C(=O)O[C@@H]([C@@H](C)[C@H]2CC[C@H]3[C@@H]4C[C@H]5O[C@]56[C@@H](O)C=CC(=O)[C@]6(C)[C@H]4CC[C@]23C)C1,,447 nM (active)
CCCSc1ccc2nc(NC(=O)OC)[nH]c2c1,,820 nM (active)
Cc1ccccc1C(=O)N1CC/C(=N\OS(=O)(=O)O)c2ccc(Cl)cc21,-0.714% (inactive),
